According to PubChem BioAssay AID1345085 (National Center for Advancing Translational Sciences (NCATS), 2018):
Records with an inconclusive call do not appear. A number with no mark means an inactive call. Active and inactive are the calls of the source. Calls follow the shape of the dose curve; as a rule, active = well fitted cell-killing curve with a large enough effect; inconclusive = small, poorly fitted or top-dose-only effect, or effect the other way; inactive = no such curve, though single readings can be large or run the other way.

Tested on: CASKI
Assay: Confirmatory qHTS for gynecologic anti-cancer compounds from libraries of approved drugs and bioactive compounds; also: nearly all actives have a fitted effect of over 55% in size
Settings: gynecologic cancer cell panel viability, ATPlite luminescence, 48 h; series mostly up to 57.6 µM; activity change, negative = viability loss: at the top concentration
Summary of the method: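 Cells (1,000/well) plated 16 h, then exposed 48 h at 37 °C to 11 concentrations (1:3) from 57.5 uM to 0.977 nM. Viability by ATPlite luminescence after 15 min; IC50 derived, with HEK 293T used for selectivity index.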
% is scaled to controls: 0 for no effect and ±100 for the full control effect; potency is read from the fitted curve at half-maximal effect.

SMILES	activity change, negative = viability loss	Potency
CN(C)C(CCOc1cccc2ccccc12)c1ccccc1 (configuration not stated)	-2.64%	–
CNC(=O)c1ccccc1Nc1nc(Nc2ccc(N3CCOCC3)cc2OC)ncc1Cl	–	6.11 µM (active)
O=c1cc(CN2CCOCC2)occ1OCCCCCSc1ccnc2cc(C(F)(F)F)ccc12	–	24.3 µM (active)
CC(C)C[C@H](NC(=O)[C@H](Cc1ccccc1)NC(=O)c1cnccn1)B(O)O	–	0.0343 µM (active)
COc1cc(Nc2c(C#N)cnc3cc(OCCCN4CCN(C)CC4)c(OC)cc23)c(Cl)cc1Cl	–	24.3 µM (active)
Cc1c(C)n(Cc2ccc(-c3ccccc3C(=O)O)cc2)c2ccc(C(=O)N[C@@H](C)c3ccc([N+](=O)[O-])cc3)cc12	9.23%	–
CCC(=O)N1CCN(c2ccc(-n3c(=O)ccc4cnc5ccc(-c6cnc7ccccc7c6)cc5c43)cc2C(F)(F)F)CC1	-25.9% [at 10.7 µM]	–
CC(=O)c1cnc2ccc(-c3cc(Cl)c(O)c(Cl)c3)nc2c1NC1CCC(CN(C)C)CC1 (configuration not stated)	–	0.559 µM (active)
O=C(c1ccc(F)c(F)c1Nc1ccc(I)cc1F)N1CC(O)([C@@H]2CCCCN2)C1	–	17.2 µM (active)
C=CC(=O)Nc1cccc(Oc2nc(Nc3ccc(N4CCN(C)CC4)cc3)ncc2Cl)c1	–	10.9 µM (active)
CNCc1ccc(-c2[nH]c3cc(F)cc4c3c2CCNC4=O)cc1	19.2%	–
Cn1c(=O)c(F)c(Nc2ccc(I)cc2F)c2c(=O)n(CC(O)CO)cnc21 (configuration not stated)	–	24.3 µM (active)
CCOC(=O)C1=C(C)NC2=C(C(=O)CC(C)(C)C2)C1c1ccc(-c2ccccc2)cc1 (configuration not stated)	-23.5%	–
CCC1=CC2CN(C1)Cc1c([nH]c3ccccc13)[C@@](C(=O)OC)(c1cc3c(cc1OC)N(C)[C@H]1[C@@](O)(C(=O)OC)[C@H](OC(C)=O)[C@]4(CC)C=CCN5CC[C@]31[C@@H]54)C2 (some centres not stated)	-2.39% [at 19.5 µM]	–
c1cc(N[C@@H]2CCNC2)nc(-c2cnc3ccc(-c4cn[nH]c4)cn23)c1	–	27.3 µM (active)
COc1cc(N2CCC(N)CC2)ccc1Nc1ncc(Cl)c(-c2c[nH]c3ccccc23)n1	–	24.3 µM (active)

SMILES	activity change, negative = viability loss	Potency
Nc1ccc(-c2ccc3ncc4ccc(=O)n(-c5cccc(C(F)(F)F)c5)c4c3c2)cn1	–	1.93 µM (active)
CNc1nc(Nc2ccc(C(=O)N3CCOCC3)cc2OC)ncc1Cl	-19.4%	–
CN(C)C/C=C/C(=O)Nc1cc2c(Nc3ccc(F)c(Cl)c3)ncnc2cc1OC1CCOC1 (configuration not stated)	–	21.7 µM (active)
Cn1cc(-c2ccc3ncc(Cc4ccc5ncccc5c4)n3n2)cn1	11.8%	–
COc1cc2nccc(Oc3ccc(NC(=O)Nc4cc(C)on4)c(Cl)c3)c2cc1OC	–	27.3 µM (active)
O=C1N(c2ccccc2)c2ccccc2C1(Cc1ccncc1)Cc1ccncc1	8.36%	–
CN1CCN(CCOc2cc(OC3CCOCC3)c3c(Nc4c(Cl)ccc5c4OCO5)ncnc3c2)CC1	–	19.3 µM (active)
C[C@]12CCC(=O)C=C1[C@@H]1C[C@@H]1[C@H]1[C@@H]3[C@@H]4C[C@@H]4[C@@]4(CCC(=O)O4)[C@@]3(C)CC[C@@H]12	-4.75%	–
Cc1nc(Nc2ncc(C(=O)Nc3c(C)cccc3Cl)s2)cc(N2CCN(CCO)CC2)n1	–	0.109 µM (active)
FC(F)(F)c1ccc(/C=C/c2nc(COc3ccc(CCCCn4ccnn4)cc3)co2)cc1	–	0.137 µM (active)
COc1ccc2cc3[n+](cc2c1OC)CCc1cc2c(cc1-3)OCO2	–	10.9 µM (active)
CCN[C@H]1C[C@H](C)S(=O)(=O)c2sc(S(N)(=O)=O)cc21	34.2%	–
Cc1cc(C2CCCCC2)n(O)c(=O)c1	–	3.96 µM (active)
CC(C)[C@@H](CS(=O)(=O)C(C)C)N1C(=O)[C@@](C)(CC(=O)O)C[C@H](c2cccc(Cl)c2)[C@H]1c1ccc(Cl)cc1	10.2%	–
Cc1nc(N)ncc1-c1nc(N2CCOCC2)c2sc(C(C)(C)O)cc2n1	–	0.769 µM (active)
CC(=O)O[C@H]1C(=O)[C@@]2(C)[C@H]([C@H](OC(=O)c3ccccc3)[C@]3(O)C[C@H](OC(=O)[C@H](O)[C@@H](NC(=O)c4ccccc4)c4ccccc4)C(C)=C1C3(C)C)[C@]1(OC(C)=O)CO[C@@H]1C[C@@H]2O	-4.63% [at 10.7 µM]	–
